# Experimental data published in PubChem BioAssay (NCATS).
# Several values for one entry are separate records, joined by “and”; a condition that tells them apart may be missing. Equal entries are not always repeated. Results filed as inconclusive are left out. A call without a number means that no potency is given here. Activity calls are given as the source filed them. Unless noted, the call rests on the fitted dose curve; in most records, active means well fitted curve in the direction sought with a large enough effect; inconclusive means small, poorly fitted or top-dose-only effect, or another doubt; inactive means no such curve, though single readings can be large; an effect the other way counts as inactive or inconclusive.
# Assays:
# [1] = Cell Viability - BJ (AID 421; calls by dose curve;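 further: potency means the concentration at half of the fitted maximal effect; cells exposed to compound for 40 hours at 37 °C before readout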); conditions: BJ fibroblast viability, qHTS
# Outline: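 Quantitative HTS: ATP depletion in BJ cells after 40 hr compound exposure in complete culture medium, detected with CellTiter-Glo; AC50 from standard Hill fits.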
# [2] = Cell Viability - MRC5 (AID 434; calls by dose curve;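 further: potency means the concentration at half of the fitted maximal effect; cells exposed to compound for 40 hours at 37 °C; potency reflects cytotoxicity seen as loss of intracellular ATP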); conditions: MRC5 lung fibroblast viability, qHTS
# Outline: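 ATP luminescence read-out (CellTiter-Glo, 20 min RT) after 40 hr, 37 °C compound exposure of 1500 MRC5 cells/well. Data normalized to DMSO (basal) and 100 uM tamoxifen (100% inhibition); AC50 from standard Hill equation.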
# [3] = target: Mitogen-activated protein kinase 10 (Mus musculus) (UniProt Q61831); assay: JNK3 AlphaScreen Assay (AID 530; active means well fitted curve in either direction with a large enough effect, not every such curve was filed as active;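 further: kinase came from lysate of stimulated human HepG2 cells; signal reports phosphorylation of biotinylated GST-cJun 1-79 at Ser73 with 10 µM ATP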); conditions: JNK3 lysate, c-Jun phosphorylation; series mostly up to 57.1 µM
# Outline: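 Activity was read by AlphaScreen after JNK3-containing HepG2 lysate (cytokine pre-activated) phosphorylated biotinylated GST-cJun with 10 uM ATP at room temperature. Phospho-Ser73 cJun antibody with Protein-A acceptor beads provided detection.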
# [4] = Cell Viability - NIH 3T3 (AID 541); conditions: NIH 3T3 cell viability, qHTS; activity change, negative = cytotoxicity: at 92.2 µM (top of the series);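 further: cells exposed to compound for 40 hours; nearly all actives have a fitted effect of over 25% in size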
# Outline: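 Intracellular ATP (CellTiter-Glo luminescence, 20 min at room temperature) measured after 40 hr compound exposure at 37 °C of 1000 NIH 3T3 mouse fibroblasts/well in complete medium; AC50 derived by Hill-equation modelling of qHTS concentration-response curves.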
# [5] = Cell Viability - Mesenchymal (AID 546); conditions: mesenchymal cells viability, qHTS; activity change, negative = cytotoxicity: at 91.7 µM (top of the series);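 further: cells exposed to compound for 40 hours before reading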
# Outline: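 Human renal mesenchymal cells (glomerulus-derived), 1000 cells/well, 5 hr 37 °C pre-incubation; compound 40 hr, 37 °C; CellTiter-Glo, 20 min RT; luminescence; AC50 via Hill equation.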
# [6] = Cellular Toxicity (caspase-3) HepG2 (AID 654); conditions: HepG2 caspase-3 activation, luminescence, 0% = DMSO only, 100% = tamoxifen; series mostly up to 92.2 µM;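 further: cells exposed to compound for 16 hours before reading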
# Outline: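 Caspase 3/7 activation is measured as a luminescence increase (aminoluciferin substrate) after 16 h compound exposure of human hepatocarcinoma HepG2 cells. AC50 values are Hill fits, scaled between DMSO baseline and 100 uM tamoxifen stimulation.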
# [7] = Cellular Toxicity (caspase-3) HUV-EC-C (AID 656); conditions: HUV-EC-C cells, caspase-3 activation (apoptosis), vehicle = 0, 100 µM tamoxifen = 100%; series mostly up to 92.2 µM
# Outline: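 Luminescent caspase-3/7 activation (aminoluciferin substrate cleavage) in HUV-EC-C cells after 16 hr compound exposure, 37°C. Signal normalized to DMSO basal and 100 uM tamoxifen as 100%; AC50 from concentration-response fitted with the Hill equation.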
# [8] = Cellular Toxicity (caspase-3) MRC-5 (AID 659); conditions: MRC-5 cells, luminescence, normalized: DMSO 0%, 10 µM staurosporine 100%; series mostly up to 91.7 µM
# Outline: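 MRC-5 fibroblasts, 1500/well; 16 h cpd, 37 °C; Caspase-Glo 3/7, 1 h RT; lumi read. Norm: DMSO = 0%, 10 uM staurosporine = 100%. Hill-fit AC50 from qHTS conc-response.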
# [9] = Cellular Toxicity (caspase-3) Mesangial (AID 660); conditions: mesangial cells, normalized: DMSO 0%, 100 µM tamoxifen 100%; series mostly up to 91.7 µM;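 further: combined caspase 3 and 7 activity read by Caspase-Glo luminescence; cells exposed to compound for 16 h before the caspase read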
# Outline: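 Caspase 3/7 activation measured by Caspase-Glo 3/7 luminescence (20 min, room temperature) following 16 h exposure of mesangial cells (1000/well); AC50 from Hill-equation fit, normalized to DMSO and 100 uM tamoxifen.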
# [10] = Cellular Toxicity (caspase-3) Hek293 (AID 664); conditions: HEK293 caspase-3 activation, DMSO = 0%, 100 µM tamoxifen = 100%; series mostly up to 92.2 µM;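 further: cells exposed to compound for 16 h at 37 °C before readout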
# Outline: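 Concentration-response qHTS: caspase 3/7 activation measured by luminescent aminoluciferin substrate cleavage after 16 h compound exposure of Hek 293 cells. AC50 from Hill equation, with DMSO as basal and 100 uM tamoxifen as 100%.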
# [11] = Cellular Toxicity (caspase-3) Renal Proximal Tubule (AID 667); conditions: renal proximal tubule cells, primary cells freshly taken from rat, solvent-only wells 0%, staurosporine 100%; series mostly up to 91.7 µM;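 further: cells exposed to compound for 16 hours at 37 °C before detection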
# Outline: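 Luminescent caspase 3/7 signal from peptide-aminoluciferin cleavage measures apoptosis in freshly isolated rat kidney proximal tubule cells after 16 h compound exposure. Concentration-response data are normalized to DMSO and 10 uM staurosporine, and AC50 values come from Hill equation fits.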
# [12] = MultiTox-Fluor Cytotoxicity Assay - LYMP1-003 - Live Cells (AID 962); conditions: LYMP1-003 lymphoblastoid cells, MultiTox-Fluor live-cell protease fluorescence; series mostly up to 92.2 µM;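 further: cells exposed to compound for 16 hours at 37 °C; cytotoxic hits lower the live-cell protease signal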
# Outline: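 Live-cell protease activity (GF-AFC substrate, 405/510 nm, 60 min at room temperature) after 16 h, 37 C compound exposure of human lymphoblastoid LYMP1-003 cells; concentration-response fitted to the Hill equation for AC50.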
# [13] = Cell Viability - LYMP1-003 - Assay at 40 hr (AID 964); conditions: LYMP1-003 lymphoblastoid viability; series mostly up to 92.2 µM; further: nearly all actives have a fitted effect of over 60% in size
# Outline: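 Viability is taken as cellular ATP, read by CellTiter-Glo luminescence after 40 h of compound exposure at 37 C. Cells: human lymphoblastoid line LYMP1-003 at 2500/well; AC50 values derived by Hill-equation fitting of concentration-response data.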
# [14] = Cell Viability - LYMP2-011 (AID 969); conditions: LYMP2-011 lymphoblastoid cells viability; series mostly up to 92.2 µM; further: nearly all actives have a fitted effect of over 60% in size
# Outline: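 Cytotoxicity qHTS with ATP content as read-out: lymphoblastoid cells (2500/well) exposed to compound for 24 h at 37 C, then luciferase luminescence measured. Concentration-response data fitted with the standard Hill equation to give AC50.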
# [15] = Cell Viability - LYMP2-013 (AID 970); conditions: LYMP2-013 lymphoblastoid cells viability; series mostly up to 92.2 µM; further: nearly all actives have a fitted effect of over 55% in size
# Outline: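 qHTS cytotoxicity: ATP-dependent luminescence (CellTiter-Glo, 30 min room temperature) read after 24 h compound exposure at 37 C of 2500 LYMP2-013 lymphoblastoid cells per well. Concentration-response fitted with Hill equation to give AC50.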
# [16] = Cell Viability - LYMP2-017 (AID 972); conditions: LYMP2-017 lymphoblastoid cell viability; series mostly up to 92.2 µM; further: nearly all actives have a fitted effect of over 55% in size
# Outline: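 CellTiter-Glo luminescence (cellular ATP, 30 min RT) measured cytotoxicity after 24 hr compound treatment at 37 C. Cells were a human lymphoblastoid line, LYMP2-017, plated at 2500/well and incubated 5 hr first; concentration-response fitted with Hill equation for AC50.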
# [17] = Cell Viability - LYMP2-007 (AID 979); conditions: LYMP2-007 lymphoblastoid cell viability; series mostly up to 92.2 µM;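 further: cells exposed to compound for 24 h before reading; nearly all actives have a fitted effect of over 60% in size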; further: potency means the concentration at half of the fitted maximal effect
# Outline: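 AC50 values come from Hill-equation fits of luminescent intracellular ATP (CellTiter-Glo, 30 min, room temperature) following 24 h compound exposure at 37 C. Cells: LYMP2-007 lymphoblastoid line, 2500 per well, in complete culture medium.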
# [18] = qHTS Assay for Identification of Small Molecule Inducers of Hypoxia Response (AID 2120; active means well fitted curve in the direction sought with a large enough effect in the signal ratio, with a control signal flat, not every such curve was filed as active; the % refers to the signal ratio); conditions: hypoxia response reporter cells, beta-lactamase ratio readout; series mostly up to 104 µM
# Outline: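 Reporter induction read as the CCF4 blue/green (460nm/530nm) emission ratio after 2.5 h dye loading at room temperature. ME-180 HRE-beta-lactamase cells received titrated compounds for 17 h at 37 degrees Celsius; AC50 values derived.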
# [19] = qHTS assay for small molecule antagonists of retinoid X receptor alpha signaling (AID 588546); conditions: HEK293T RXRa-UAS-bla, beta-lactamase ratio, antagonist mode; measured here: W530 green channel, cytotoxicity proxy;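 further: cells stimulated with 9-cis-retinoic acid as agonist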
# Outline: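 Beta-lactamase reporter inhibition, read as CCF4 fluorescence ratio (ex 405, em 460/530 nm) after 2 h at RT. HEK293T UAS-bla cells, 2500/well, were stimulated with 9-cis-RA at 500 or 100 nM final alongside test compound for 18 h at 37 C.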
# [20] = target: Peroxisome proliferator-activated receptor alpha (Homo sapiens) (UniProt Q07869); assay: qHTS assay for small molecule agonists of the peroxisome proliferator-activated receptor alpha (PPARalpha) signaling pathway (AID 651778); conditions: PathHunter PPARalpha complementation, chemiluminescence, 6 h; max response: stronger effect = higher value
# Peroxisome proliferator-activated receptor alpha (Homo sapiens), sequence (Q07869 whole entry, looked up, the tested form may be a part): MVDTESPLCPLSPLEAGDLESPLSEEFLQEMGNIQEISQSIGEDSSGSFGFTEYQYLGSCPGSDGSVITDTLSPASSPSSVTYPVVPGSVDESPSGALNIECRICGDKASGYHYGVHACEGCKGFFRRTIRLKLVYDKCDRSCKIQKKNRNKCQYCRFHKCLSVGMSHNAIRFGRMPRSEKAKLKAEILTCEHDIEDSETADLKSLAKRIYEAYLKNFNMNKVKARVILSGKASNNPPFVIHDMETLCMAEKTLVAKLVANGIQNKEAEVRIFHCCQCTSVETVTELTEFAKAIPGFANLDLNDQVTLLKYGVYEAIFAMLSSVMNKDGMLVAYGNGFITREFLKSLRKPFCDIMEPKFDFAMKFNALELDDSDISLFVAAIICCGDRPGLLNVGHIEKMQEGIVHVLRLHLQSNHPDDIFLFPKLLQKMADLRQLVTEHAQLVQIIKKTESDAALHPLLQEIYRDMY
# Outline: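 Enzyme-fragment complementation assay in which ligand-bound PPARalpha translocates and forms an active enzyme that generates chemiluminescence. Cells were plated overnight, exposed to compound for 6 hr at 37 C, and then given detection reagent for 60 min at room temperature.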
smiles,measurement,setting,value
Cc1ccc([N+](=O)[O-])c(C)c1,Potency,[1],> 92 µM (inactive)
same,Potency,[2],> 92 µM (inactive)
same,Potency,[3],inactive
same,Potency,[4],inactive
same,"activity change, negative = cytotoxicity",[5],1.9% (inactive)
same,outcome,[6],inactive
same,outcome,[7],inactive
same,outcome,[8],inactive
same,outcome,[9],inactive
same,outcome,[10],inactive
same,outcome,[11],inactive
same,Potency,[12],inactive
same,Potency,[13],inactive
same,Potency,[14],inactive
same,Potency,[15],inactive
same,Potency,[16],inactive
same,Potency,[17],inactive
same,outcome,[18],inactive
same,max response,[19],-2.42% and -7.16%
same,max response,[20],-4.28% (inactive) and -0.811% (inactive)
O=C1c2ccccc2C(=O)C1c1ccc2ccccc2n1,Potency,[1],33.1 µM (active)
same,Potency,[2],30.1 µM (active)
same,"activity change, negative = cytotoxicity",[4],-106% (active)
same,"activity change, negative = cytotoxicity",[5],-33.6% (inactive)
same,outcome,[6],inactive
same,outcome,[7],inactive
same,outcome,[8],inactive
same,outcome,[9],inactive
same,outcome,[10],inactive
same,outcome,[11],inactive
same,Potency,[12],inactive
same,Potency,[13],inactive
same,Potency,[14],inactive
same,Potency,[15],inactive
same,Potency,[16],inactive
same,Potency,[17],39.8 µM (active)
same,outcome,[18],inactive
same,max response,[19],-3.83%
same,max response,[20],1.24% (inactive) and 1.1% (inactive)
CCC(O)OC(O)CC (centres undefined),Potency,[1],> 92 µM (inactive)
same,Potency,[2],> 92 µM (inactive)
same,Potency,[3],inactive
same,Potency,[4],inactive
same,"activity change, negative = cytotoxicity",[5],7.91% (inactive) and -0.346% (inactive)
same,outcome,[6],inactive
same,outcome,[7],inactive
same,outcome,[8],inactive
same,outcome,[9],inactive
same,outcome,[10],inactive
same,outcome,[11],inactive
same,Potency,[12],inactive
same,Potency,[13],inactive
same,Potency,[14],inactive
same,Potency,[15],inactive
same,Potency,[16],inactive
same,Potency,[17],inactive
same,outcome,[18],inactive
same,max response,[19],-6.87% and -7.76%
same,max response,[20],-0.587% (inactive) [middle of 4 runs]
COc1c2ccoc2cc2oc(=O)ccc12,Potency,[1],> 92 µM (inactive)
same,Potency,[2],> 92 µM (inactive)
same,Potency,[3],inactive
same,Potency,[4],inactive
same,"activity change, negative = cytotoxicity",[5],-14.2% (inactive)
same,outcome,[6],inactive
same,outcome,[7],inactive
same,outcome,[8],inactive
same,outcome,[9],inactive
same,outcome,[10],inactive
same,outcome,[11],inactive
same,Potency,[12],inactive
same,Potency,[13],inactive
same,Potency,[14],inactive
same,Potency,[15],inactive
same,Potency,[16],inactive
same,Potency,[17],inactive
same,outcome,[18],inactive
same,max response,[19],-1.57%
same,max response,[20],-2.53% (inactive)
CCCCCCCCCCCCCCC1CO1 (centres undefined),Potency,[1],> 92 µM (inactive)
same,Potency,[2],> 92 µM (inactive)
same,Potency,[3],inactive
same,Potency,[4],inactive
same,"activity change, negative = cytotoxicity",[5],2.08% (inactive)
same,outcome,[6],inactive
same,outcome,[7],inactive
same,outcome,[8],inactive
same,outcome,[9],inactive
same,outcome,[10],inactive
same,outcome,[11],inactive
same,Potency,[12],inactive
same,Potency,[13],inactive
same,Potency,[14],inactive
same,Potency,[15],inactive
same,Potency,[16],inactive
same,Potency,[17],inactive
same,outcome,[18],inactive
same,max response,[19],-4.45% and -4.75%
same,max response,[20],-0.26% (inactive) and -1.17% (inactive)
CCCN(CCC)C(=O)SCC,Potency,[1],> 92 µM (inactive)
same,Potency,[2],> 92 µM (inactive)
same,Potency,[3],inactive
same,Potency,[4],inactive
same,"activity change, negative = cytotoxicity",[5],5.65% (inactive)
same,outcome,[6],inactive
same,outcome,[7],inactive
same,outcome,[8],inactive
same,outcome,[9],inactive
same,outcome,[10],inactive
same,outcome,[11],inactive
same,Potency,[12],inactive
same,Potency,[13],inactive
same,Potency,[14],inactive
same,Potency,[15],inactive
same,Potency,[16],inactive
same,Potency,[17],inactive
same,outcome,[18],inactive
same,max response,[19],-11.5% and -6.21%
same,max response,[20],-2.51% (inactive) and -1.87% (inactive)
